Assay outcomes (PubChem)
The list is not random: actives were taken first. Their share in the collection is about 2.9%.
MEKK2 WT-MEK5: raises or lowers MEK5 binding to wildtype human MEKK2 PB1 domain | Q9Y2U5 | bead flow cytometry, Alexa488-MEK5 binding to MEKK2 WT; actives lie on both sides | binding response (% of control), % at 10 µM | 290,000 compounds, 1.1% hits | AID 1531; in the data active means binding response below about 67% or above about 130%; inconclusive means no clear call, values can overlap the other calls; inactive means in between
MEKK2mut PB1 HTS: signal of MEK5 binding to mutant human MEKK2 PB1 domain | percent response, % at 10 µM | 290,000 compounds, 0.35% hits | bead flow cytometry, Alexa488-MEK5 binding to MEKK2 mutant; in the data active means percent response above about 24%, passing the limit was not always enough
dFosB act-1: enhances mouse delta FosB homodimer DNA binding | purified delta FosB, TAMRA-CDK5 oligo fluorescence polarization; percent of positive-control signal above neutral wells | activation, % at 25 µM | 340,000 compounds, 0.99% hits | AID 493131;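 active means mean activation above about 17%, with every replicate also reaching it, limit read from the data, passing the limit was not always enough; inconclusive means only one of the two conditions met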
Target sequence (P13346 whole entry, looked up): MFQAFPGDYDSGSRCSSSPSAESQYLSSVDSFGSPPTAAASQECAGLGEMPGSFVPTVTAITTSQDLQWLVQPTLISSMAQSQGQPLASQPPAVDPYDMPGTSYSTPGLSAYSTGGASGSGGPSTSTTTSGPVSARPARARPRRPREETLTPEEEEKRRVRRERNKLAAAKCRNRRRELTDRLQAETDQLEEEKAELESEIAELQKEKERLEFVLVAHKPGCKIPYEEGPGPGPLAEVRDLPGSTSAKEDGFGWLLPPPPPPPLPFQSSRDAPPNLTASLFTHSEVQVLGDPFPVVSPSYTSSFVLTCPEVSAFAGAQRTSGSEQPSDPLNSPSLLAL
MEKK3 PB1 HTS: raises or lowers MEK5 binding to the human MEKK3 PB1 domain; Q99759; bead-based flow cytometry, Alexa488-MEK5 binding to MEKK3; actives lie on both sides; 0 = blocked by unlabeled MEK5, 100 = vehicle; binding response (% of control), % at 10 µM; 290,000 compounds, 1.4% hits; AID 1529;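 active means binding response more than 3 SD above or below the average of its plate-row segment, actives on both sides; inconclusive means wells at one plate position flagged as instrument error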;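 further: Alexa488 bead fluorescence after subtracting the streptavidin-only scavenger bead signal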
DNA FID counter: fluorescent intercalator displacement, NS3 helicase counter-screen. 290,000 compounds, 0.17% hits. DNA fluorescent intercalator displacement, fluorescence. inhibition, % at 7.9 µM; in the data active means inhibition above about 37%;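 further: higher means more ethidium bromide displaced from hairpin DNA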
dFosB act-2: delta FosB (mouse) homodimer activation | 2,400 tested, under 10 active | shares compounds with dFosB act-1 | purified delta FosB, TAMRA-CDK5 oligo fluorescence polarization; normalised: neutral wells 0, positive control 100 | AID 588690 | activation, % at 24.9 µM;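 active means highest replicate activation at or above 34% and every replicate reaching that threshold; inconclusive means meets only one of the two criteria; inactive means meets neither criterion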;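 further: higher polarization means more probe DNA bound by delta FosB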
A number is an active result; n = inactive; u = inconclusive; x = no result given.

SMILES | MEKK2 WT-MEK5 | MEKK2mut PB1 HTS | dFosB act-1 | MEKK3 PB1 HTS | DNA FID counter | dFosB act-2
CCOc1ccc(NC(=O)c2ccc(NC(=O)Cc3n[nH]c(=O)c4ccccc34)cc2)cc1 | n | n | 110.7 | n | n | n
COCCNC(=O)[C@@]1(Cc2ccccc2)C=C[C@@H](C)N1C(C)=O | n | n | n | n | n | x
Cc1ccccc1C(=O)NCC(=O)OC1CCCCC1=O (configuration not stated) | x | x | n | x | x | x
O=C(Nc1ccc(NS(=O)(=O)c2ccccc2)cc1)c1ccc(Cl)cc1 | n | n | 26.4 | n | n | n
CCOC(=O)c1ccc(NC(=O)Cn2nnc(-c3ccc(F)cc3)n2)cc1 | n | n | n | n | n | x
Cc1ccc2nc(-c3ccc(SCC(=O)Nc4ccc5c(c4)OCCO5)nc3)[nH]c2c1 | n | n | 50 | n | n | n
Nc1ccccc1C(=O)NNC1=C(C(=O)C(F)(F)F)CCC1 | n | n | n | n | n | x
CCn1ccc(-c2ccccc2)c(C#N)c1=O | n | n | n | n | n | x
COc1ccc2c(Cl)c(C(=O)N/N=C/c3ccc4c(c3)OCO4)sc2c1 | n | n | 34 | n | n | n
CCOC(=O)c1c(C)[nH]c(C(=O)OCC(=O)Nc2cc(C)c(Cl)cc2OC)c1C | n | n | 45.2 | n | n | n
CCOC(=O)CSc1[nH]c2cc(OC)ccc2c1[N+](=O)[O-] | n | n | n | n | n | x
CCOc1ccc(/C=N/NC(=O)c2cc3ccccc3cc2OC)cc1 | n | n | 19 | n | n | n
CC(C)OC(=O)/C(=C/c1ccc2c(c1)c1ccccc1n2C)NC(=O)c1ccccc1 | n | n | n | n | n | x
Cc1ccc(-c2cc(C(=O)NCc3ccc4c(c3)OCO4)[nH]n2)c(O)c1C | n | n | 20.6 | n | n | n
C[C@@H](CN1C2=NC[C@H](C)N2C[C@H]1Cc1ccc(O)cc1)NC(=O)CCC1CCCCC1 | n | n | n | n | n | x
Cc1cc(F)ccc1S(=O)(=O)Nc1ccccc1C(=O)Nc1ncn[nH]1 | n | n | n | n | n | x
CC(=O)Nc1c(Br)cc2c(c1Br)Cc1cc([N+](=O)[O-])ccc1-2 | x | x | n | x | x | x
Cc1cc(C)c(NC(=O)Cn2nnc(C(=O)NCc3ccc4c(c3)OCO4)c2N)c(C)c1 | n | n | 75 | n | n | n
O=C(COc1ccc(/C=N/NC(=O)c2cc3ccccc3o2)cc1Br)Nc1ccccc1 | n | n | 65.8 | n | n | n
CCCCn1c(N)c(N(CC(C)C)C(=O)C2CCN(S(=O)(=O)c3ccc(OCC)cc3)CC2)c(=O)[nH]c1=O | x | x | 19.1 | x | x | n
O=C(/C=C/c1ccccc1)NC(NC(=S)Nc1ccc(Cl)cc1)C(Cl)(Cl)Cl (configuration not stated) | n | n | 23.9 | n | n | n
CC(C)c1ccc(NC(=O)Cn2nnc(C(=O)NCc3ccc4c(c3)OCO4)c2N)cc1 | n | n | 31 | n | n | n
CC(=O)c1ccc(OCC(O)CN2CCN(CCN3C(=O)c4cccc5cccc(c45)C3=O)CC2)cc1 (configuration not stated) | n | n | 38 | n | n | n
CCOc1ccc2c(C)nc(NC3=NC(C)(C)C=C(C)N3)nc2c1 | n | n | 25.6 | n | n | u
O=[N+]([O-])c1ccc(CSc2ccc(S(=O)(=O)N3CCCCCC3)cn2)cc1 | x | x | n | x | x | x
SMILES | MEKK2 WT-MEK5 | MEKK2mut PB1 HTS | dFosB act-1 | MEKK3 PB1 HTS | DNA FID counter | dFosB act-2
CN(C)CCCN1C(=O)c2cccc3c(Br)ccc(c23)C1=O | n | n | 31.8 | n | n | n
C=CCn1c2ccccc2c2nnc(SCCN3CCOCC3)nc21 | n | n | n | n | n | x
CCC(OCC(O)CN1CCN(CCN2C(=O)c3cccc4cccc(c34)C2=O)CC1)c1ccccc1 (configuration not stated) | n | n | 30 | n | n | n
CC[n+]1ccccc1/C=C/c1ccc(N(C)C)cc1 | n | n | n | n | n | x
CN(C)c1nc(NCc2ccccc2)nc(N/N=C/c2ccc3c(c2)OCO3)n1 | n | n | 57.9 | n | n | n
CC(=O)OCC(=O)Nc1ccccc1OC(F)F | n | n | n | n | n | x
